Bead autofluor = compound fluorescence in toxin protease inhibitor counterscreen | fluorescence intensity (concentration not given with the values) | hit rate 3.1% among 360,000 | compound autofluorescence counterscreen, microsphere flow cytometry; active compounds read high; in the data active means fluorescence intensity above about 16000; inconclusive means no clear call, values can overlap the other calls
VHR inh abs = inhibitors of human VHR1 phosphatase (DUSP3). inhibition, % at 13.3 µM. hit rate 0.52% among 290,000. P51452. recombinant VHR phosphatase, pNPP absorbance; in the data active means inhibition above about 50%
Target sequence (P51452 whole entry, looked up): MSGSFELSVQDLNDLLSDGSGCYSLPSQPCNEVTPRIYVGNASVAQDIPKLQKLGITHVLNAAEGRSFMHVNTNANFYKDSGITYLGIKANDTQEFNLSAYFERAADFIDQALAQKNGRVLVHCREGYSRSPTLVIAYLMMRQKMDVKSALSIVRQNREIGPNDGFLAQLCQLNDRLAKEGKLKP
SARS 3CLpro inh = SARS-CoV 3CLpro protease inhibition. hit rate 0.14% among 290,000. P0C6X7. recombinant SARS-CoV 3CLpro, quenched FRET peptide cleavage. inhibition, % at 6 µM; in the data active means inhibition above about 12%
BoNT-F LC inh = inhibitors of Botulinum neurotoxin F light chain protease; Multiplex microsphere protease cleavage assay, flow cytometry; inhibition, % at 10 µM; hit rate 0.22% among 360,000; in the data active means inhibition above about 35%, passing the limit was not always enough; inconclusive means no clear call, values can overlap the other calls
BoNT A protease = BoNT A light chain protease inhibition; multiplex microsphere protease substrate cleavage, flow cytometry; inhibition, % at 10 µM; hit rate 0.17% among 360,000; AID 588499
Anthrax LF prot = anthrax lethal factor protease inhibition. P15917. multiplex microsphere protease cleavage assay, LF. inhibition, % at 10 µM. hit rate 0.12% among 360,000
A number is an active result; - = inactive; ? = inconclusive; . = no result shown. Most compounds without a hit are left out; they make up all but 3.9% or so of the library. Unless noted, no stated cut-off is given here; in the data, active means inhibition above about 30%; inconclusive means no clear call, values can overlap the other calls; inactive means below that.

SMILES	Bead autofluor	VHR inh abs	SARS 3CLpro inh	BoNT-F LC inh	BoNT A protease	Anthrax LF prot
CC(C)NC(=O)c1ccc(CSCc2ccccc2Cl)o1	-	57	-	-	-	-
Cc1ccc(NC(=O)c2ccc(C#CC3(O)CCCCC3)cc2)cc1C	22190	-	-	-	-	-
COc1ccccc1N(CN1CCCC1=O)C(=O)COc1ccccc1	16310	-	-	-	-	-
O=c1c2ccccc2sn1-c1cc(S(=O)(=O)N2CCOCC2)ccc1N1CCCC1	20573	-	-	-	?	-
NC(c1csc(Nc2cc(NCCCO)ncn2)n1)c1ccccc1Cl (stereo not drawn)	-	.	.	-	-	-
Nc1c(C(=O)N2CCCCCC2)oc2ccccc12	-	-	-	-	-	-
Cc1cccn2c(CN3CCNC(=O)CC3)c(C(=O)N(C)CCc3ccccc3)nc12	-	-	-	-	-	-
O=S(=O)(NCC(c1ccccc1)N1CCNCC1)c1ccc(Cl)cc1 (stereo not drawn)	21805	-	-	-	-	-
COc1cc(CNn2cnnc2)ccc1OCC(=O)NC1CCCCC1	24056	-	-	-	-	-
CC(C)(C)c1ccc2c(c1)OC(C(=O)N/N=C\c1ccncc1)CO2 (stereo not drawn)	-	-	-	-	-	-
Cc1ccc(Cn2c(N3CCN(C)CC3)nc3c2c(=O)[nH]c(=O)n3C)cc1	-	-	-	-	-	-
CC1(C)NC(=O)N(CCOCCOc2ccccc2)C1=O	-	-	-	-	-	-
CCn1cc(C(=O)NCCCOC)c(=O)c2cc(S(=O)(=O)N(C)C3CCCCC3)ccc21	-	-	-	-	-	-
Cn1c(=O)c2c(nc(CN3CCN(C(c4ccccc4)c4ccccc4)CC3)n2CC(N)=O)n(C)c1=O	21667	-	-	-	-	-
Cc1cc(C)c(NN=c2c(=O)c3ccccc3c2=O)c(C)c1	16485	-	-	-	-	-
COCCNC(=O)Cn1cc(C(=S)N2CCOCC2)c2ccccc21	-	-	-	-	-	-
O=C(Nc1cc2c(oc1=O)CCCC2=O)c1ccc(Cl)cc1	-	-	-	-	-	-
Cc1[nH]c(=O)[nH]c(=O)c1S(=O)(=O)N(CC(C)C)CC(C)C	-	-	-	-	-	-
O=c1[nH]cnc2sc3c(c12)CCCC3	23869	-	-	-	-	-
COc1cc2ccccc2cc1C(=O)OCC(=O)c1c(N)n(C)c(=O)n(C)c1=O	-	.	.	-	-	-
Cc1n[nH]c(=S)n1/N=C/c1ccccc1OCc1ccc(Cl)cc1	19713	-	-	-	?	-
O=C(CCn1nnc2ccccc21)Nc1nnc(-c2ccccc2F)s1	22751	-	-	-	-	-
CC(C)(C)c1ccc(C(=O)Nc2c3c(nn2C(C)(C)C)CS(=O)(=O)C3)cc1	?	-	-	-	-	-
CCCCN1C(=O)c2ccc(C(=O)NC3(C)CCS(=O)(=O)C3)cc2C1=O (stereo not drawn)	-	.	.	-	-	-
CC(NC(=O)C1CCN(S(=O)(=O)c2cccs2)CC1)c1cccc(Cl)c1 (stereo not drawn)	-	.	.	-	-	-
SMILES	Bead autofluor	VHR inh abs	SARS 3CLpro inh	BoNT-F LC inh	BoNT A protease	Anthrax LF prot
COc1cccc2c1OC[C@@H](CO)[C@H]2N(C)C(=O)Nc1ccc(Cl)cc1Cl	17819	-	-	-	-	-
Cc1cccc2nc(Cn3c(=O)n(CCC(=O)NCc4ccco4)c(=O)c4ccccc43)cc(=O)n12	-	.	.	-	-	-
Cn1ccc2c(N3CCCCCCC3)cc3c(c21)C1CCC3O1 (stereo not drawn)	-	.	.	-	-	-
CCCCCCCCCCCCOC1OC(CO)C(O)C(O)C1NC(C)=O (stereo not drawn)	-	-	-	-	-	-
c1ccc(CSc2nncn2-c2ccccn2)cc1	22351	-	-	-	-	-
CCCCOC(=O)C1=C(C)Nc2ncnn2C1c1cc(OC)c(OC)cc1OC (stereo not drawn)	23316	-	-	-	-	-
CC(CCCCCCCCC(=O)O)N(CCO)C(=O)OC(C)(C)C (stereo not drawn)	-	.	.	-	-	-
CCc1cc(=O)oc2cc(OCC(=O)OC)c(Cl)cc12	22235	-	-	-	?	-
COc1cc(Br)cc(CN2CCN(C/C=C/c3ccccc3)CC2)c1O	-	-	-	-	-	-
c1ccc(Cn2c(-c3cncs3)nc3ccccc32)cc1	20700	-	-	-	-	-
O=C(Nc1cccc(OC(F)(F)F)c1)c1ccc(-c2cccnc2)c2ccoc12	-	.	.	-	-	-
O=S(=O)(c1ccc(-c2nc3ccccc3s2)cc1)N1CCCC1	-	-	-	-	-	-
O=S(=O)(c1cccc(-c2nc3ccccc3s2)c1)N1CCCC1	23878	-	-	-	-	-
COC(=O)[C@H](CC(C)C)NC(=O)NC1CCCCC1C (stereo partly drawn)	17745	-	-	-	-	-
CCOC(=O)c1nc(C)n(-c2ccc(Cl)cc2)n1	-	-	-	-	-	-
O=C(COc1ccc(Br)cc1)Nc1ccc(CN2CCOCC2)cc1	-	-	-	-	-	-
COC(=O)C1=C(C)Nc2nnnn2C1c1cccs1 (stereo not drawn)	19852	-	-	-	-	-
CC(=O)Cc1nsc(NC(=O)c2cc(-c3ccc(Cl)c(Cl)c3)oc2C)n1	23305	-	-	-	-	-
O=C(Nc1ccc(S(=O)(=O)NC2=NCCCCC2)cc1)C1COc2ccccc2O1 (stereo not drawn)	-	-	-	-	-	-
CCc1nc2c(OCCC3CCCCC3)cccn2c1N(C)C(=O)c1ccc(OC)cc1	-	.	.	-	-	-
CCOCC(=O)Nc1ccccc1C(=O)O	-	-	-	-	-	-
CCOC(=O)c1nn(-c2ccc(Br)cc2)cc1C(=O)c1cccc2ccccc12	20527	-	-	-	-	-
CS(=O)(=O)N1Cc2ccccc2CC1C(=O)OCC(=O)NCCc1ccc(S(N)(=O)=O)cc1 (stereo not drawn)	-	.	.	-	-	-
COc1ccc(-n2ccc(=O)c(C(=O)Nc3ccc(S(=O)(=O)Nc4nccs4)cc3)n2)cc1	-	57.9	-	-	-	-
Cc1cccc(NC(=O)Cn2cc([N+](=O)[O-])cn2)n1	-	-	-	-	-	-
O=C(CN1C(=O)NC2(CCCC2)C1=O)NNC(=O)c1ccc(F)cc1	-	.	.	-	-	-
CCNC(=O)CSc1nnc(-c2cccc(S(=O)(=O)N(CC)CC)c2)n1CCc1ccccc1	20492	-	-	-	-	-
COc1ccc(/C=C(\NC(=O)c2cccs2)C(=O)NC(C)(C)C)cc1OC	-	53.0	-	-	-	-
COc1ccccc1-n1cnnc1SCC(=O)c1cc(C)n(Cc2cccs2)c1C	17083	-	-	-	-	-
Cc1cc(C)c(S(=O)(=O)N2CCN(C(=O)CCn3nc(C)c(C)c3C)CC2)c(C)c1	-	-	-	-	-	-

Bioassay records from PubChem BioAssay.
